Only some compounds are listed: those with a hit (about 3.3% of all), similar ones and a draw of the others.
PHOSPHO1 block: PHOSPHO1 (human) inhibition. Q8TCT1. recombinant PHOSPHO1, absorbance phosphatase assay. 290,000 compounds, 1.1% hits. inhibition, % at 13.3 µM; in the data active = inhibition above about 60%
Target sequence (Q8TCT1 whole entry, looked up): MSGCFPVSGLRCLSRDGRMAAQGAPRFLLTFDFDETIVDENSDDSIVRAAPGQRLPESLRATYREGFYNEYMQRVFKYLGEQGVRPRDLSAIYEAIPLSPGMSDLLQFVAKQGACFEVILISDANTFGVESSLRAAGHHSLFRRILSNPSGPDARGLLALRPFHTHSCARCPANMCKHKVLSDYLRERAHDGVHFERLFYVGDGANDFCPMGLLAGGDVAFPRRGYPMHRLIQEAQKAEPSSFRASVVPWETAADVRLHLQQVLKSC
Cl transport mod: modulates chloride dependent transport by human KCC2 | KCC2 cells, thallium flux FluoZin-2 fluorescence | B-score of Tl+ flux slope (higher = more flux/activation; lower = inhibition) at 10 µM | 190,000 compounds, 2.2% hits | AID 1456;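 active = thallium flux slope and its plate-corrected score both differing from the plate sample mean at a set confidence after two filtering rounds, in either direction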;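 note: slope of fluorescence scaled to starting intensity during 10 to 20 s after thallium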
Cardio protect: myocardial damage modulation in H9c2 cells; H9c2 cardiomyocytes, H2O2 injury protection, ATPLite, 2 h; protection from H2O2 cell death, % at 20 µM; 360,000 compounds, 0.63% hits;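 active = compounds giving at least 50% protection of heart cells from peroxide-induced death in the single-dose screen, raw or plate-pattern-corrected value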;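 note: 0% = DMSO wells with peroxide and 100% = DMSO wells without peroxide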
Efflux pump mplx: blocks antifungal efflux pumps in multiplex yeast assay | S. cerevisiae Candida pump triplex, Nile Red efflux | inhibition, % at 10 µM | 330,000 compounds, 0.44% hits | AID 485275;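 active = plate passing quality check with inhibition over a set limit, or well fluorescence over plate mean plus 4 SD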;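 note: Nile Red retained in pooled yeast measured as flow cytometry median fluorescence; 0% = buffer negative control and 100% = Enniatin B positive control; higher means more Nile Red kept so more efflux inhibition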
Calb FLC: affects C. albicans growth with fluconazole. C. albicans CaCi-2 (fluconazole-resistant clinical isolate) + fluconazole, Alamar Blue growth, 48 h. 300,000 compounds, 0.57% hits. growth inhibition, % (no concentration beside the values);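 active = growth inhibition above about 58% in most replicates, limit read from the data, passing the limit was not always enough; inconclusive = exactly half the replicates above a set limit; inactive = most replicates below a set limit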;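 note: all wells also contain fluconazole at 8 µg/ml as a sub-toxic cotreatment; 0% = median of DMSO wells and 100% = median of geldanamycin control wells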
KCC2 secondary: KCC2 (human) modulation, secondary assay; shares compounds with Cl transport mod; HEK293-KCC2, thallium flux, FluoZin2 fluorescence; stronger effect = higher value; normalised thallium flux (F/F0 slope) at 10 µM; 3,700 compounds, 15% hits;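 active = thallium flux slope above the same plate's solvent-only control mean plus 3 SD; inconclusive = the two replicate wells disagree; inactive = no significant difference from solvent-only control wells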
KCC2 bumet counter: bumetanide-insensitive thallium flux in KCC2 cells with ouabain, counter-screen. shares compounds with Cl transport mod. HEK293-KCC2 + bumetanide/ouabain, thallium flux FluoZin2; stronger effect = higher value. normalized thallium flux at 10 µM. 3,700 compounds, 49% hits. AID 1714;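 active = thallium entry rate above the same plate's blocked-transporter control wells by more than 3 SD; inconclusive = the two repeat wells disagree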;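 note: raw slope of fluorescence over initial fluorescence between 10 and 20 s after thallium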
KCC2 secondary2: confirmation of human KCC2 transport modulators. shares compounds with Cl transport mod. HEK293-KCC2, thallium flux FluoZin2 fluorescence; actives lie on both sides; F/F0 rise rate, 10–20 s post-thallium. normalized thallium flux at 10 µM. 3,700 compounds, 23% hits. AID 1715;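 active = thallium flux slope more than 3 SD above or below the plate's solvent-only control mean, mostly below; inconclusive = the two repeat wells disagreed; inactive = no significant shift from solvent-only controls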;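 note: raw slope with 0.1% DMSO as baseline and bumetanide as block control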
HEK counter1: counter-screen for KCC2 modulators: effect in parental HEK293 cells; shares compounds with Cl transport mod; thallium flux FluoZin2, ouabain; baseline-ratio fluorescence slope, 10–20 s after thallium; thallium flux rate (normalised fluorescence) at 10 µM; 3,700 compounds, 46% hits; AID 1716;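 active = thallium flux rate significantly above the same plate's solvent-only control wells, beyond their mean plus 3 SD; inconclusive = the two replicate wells gave conflicting results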
KCC2 retest ouab: confirmation of human KCC2 modulators with ouabain; 3,700 compounds, 48% hits; raw Tl+ flux slope (below DMSO = inhibition, above = activation) at 10 µM; shares compounds with Cl transport mod; HEK293-KCC2, thallium flux FluoZin2 fluorescence; bidirectional: low = inhibitor, high = activator;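 active = thallium flux slope beyond 3 SD from same-plate DMSO control mean in most replicates, usually higher, sometimes lower; inconclusive = repeat tests gave conflicting results; inactive = no significant difference from controls in most replicates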;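 note: slope of initial-normalized fluorescence between seconds 10 and 20 after thallium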
HEK counter2: acts in parental HEK cells, second KCC2 counter-screen; shares compounds with Cl transport mod; HEK293 parental, thallium flux FluoZin-2 fluorescence slope; thallium flux slope at 10 µM; 3,700 compounds, 33% hits;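 active = thallium flux slope above the same plate's solvent-control mean plus 3 SD in both duplicate wells; inconclusive = duplicate wells that disagreed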;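 note: run without ouabain in cells lacking the KCC2 cotransporter; slope of fluorescence scaled to its starting value between 10 and 20 s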
* hit, by the source's call; u = inconclusive; x = no result shown.

SMILES	PHOSPHO1 block	Cl transport mod	Cardio protect	Efflux pump mplx	Calb FLC	KCC2 secondary	KCC2 bumet counter	KCC2 secondary2	HEK counter1	KCC2 retest ouab	HEK counter2
CC1(NC(=O)Cc2csc(-c3ccc(Cl)cc3)n2)CCS(=O)(=O)C1 (centres undefined)	x	x	-3.2	0.1	x	x	x	x	x	x	x
Cc1ccc2c(C)nc(Nc3nc(CSc4nnc(C)s4)cc(=O)[nH]3)nc2c1	1.9	-0.024	23.5	0.1	25.9	0.00999	0.00625	0.0334	0.00801	0.0198	u
CCOC(=O)C(=O)Nc1ccc(Oc2ccccc2)cc1	5.6	-4.01*	1.0	0.1	5.6	0.00886	0.00587	0.0316	0.00694	0.0165*	0.0109
C/C(=N\NC(=O)c1cccc(N/N=C(\C)c2ccco2)c1)c1ccco1	16.5	1.34	7.0	x	-15.6	x	x	x	x	x	x
CCOc1cc(C(=O)OC(C)C(=O)Nc2ccc(NC(C)=O)cc2)ccc1OCC(=O)N1CCCCC1 (centres undefined)	37.6	x	4.4	-0.2	-1.8	x	x	x	x	x	x
COc1ccccc1NC(=O)CN1C(=O)NC(CC(C)C)C1=O (centres undefined)	-11.4	-5*	-1.2	0.3	-4.7	0.0112	0.00715	0.0348	0.00411	0.0201	0.0115
Cc1nc(C(=O)NNC(=O)c2ccc(Cl)cc2)cs1	-21.5	9.89*	12.2	-0.1	1.8	u	0.0254*	0.0349	0.0123*	0.0285	u
CN(Cc1ccccc1)C(=O)CCC1CCN(C(=O)CCC(F)(F)F)CC1	24.7	x	10.5	0.3	-6.4	x	x	x	x	x	x
Cc1ccc(Nc2nc(=O)c3cc([N+](=O)[O-])ccc3s2)cc1	34.7	2.5	3.3	-0.1	-6.2	x	x	x	x	x	x
O=S(=O)(c1ccc(F)cc1)N1CCC(O)(c2ccc3c(c2)OCO3)CC1	16.7	-4.33*	-4.0	0.1	-13.5	0.00707	0.00382	0.0277	0.00757	0.0151*	0.00989
Cc1ccc(S(=O)(=O)Oc2ccccc2/C=C2\SC(=O)NC2=O)cc1	36.7	-6.01*	-6.8	-0.1	54.6	u	0.004	0.0238*	0.00658*	0.0147*	0.0103
CCCCCn1c(=S)[nH]c2ncccc2c1=O	4.6	56.6*	-6.9	-0.1	-1.1	0.0379*	0.12*	0.0465*	u	0.0938*	0.036*
Cc1cc(C(=O)NNC(=O)c2ccc(Cl)cc2)no1	36.4	5.88*	5.2	0.0	-5.4	0.0113	0.016*	0.0372	0.0129*	0.0275	0.0117*
Cc1ccc(-c2cc(Cc3ccccn3)c(=O)[nH]n2)cc1	8.1	-1.84	-1.5	-0.1	-3.1	0.0117	0.00863*	0.0323	0.00712	0.0207	0.0106
CCC1(c2ccc(Cl)cc2)NC(=S)N(c2ccc(C)c(C)c2)N1 (centres undefined)	67.6*	93.1*	-6.2	0.0	-15.2	0.0496*	0.12*	0.0445*	0.102*	0.0871*	0.0376*
COc1ccc(CNC(=O)N2CCN(c3ccccc3OC)CC2)cc1	26.9	x	-0.1	0.0	0.4	x	x	x	x	x	x
Cc1cccc(C)c1OCC(=O)Nc1cccc(S(=O)(=O)N2CCCCCC2)c1	x	x	-2.2	x	x	x	x	x	x	x	x
Cc1onc(-c2cccc(Cl)c2Cl)c1C(=O)O/N=C(\N)c1ccc([N+](=O)[O-])o1	24.4	-4.89*	-0.4	0.0	-3.1	0.00699	0.00326	u	0.00481*	0.0169	0.00786*
CCOC(=O)c1cccc(S(=O)(=O)N(CCO)Cc2cc3cc(OC)ccc3[nH]c2=O)c1	34.1	0.685	9.0	0.0	-1.4	x	x	x	x	x	x
